Test results published in ChEMBL document CHEMBL1157539, “Thousands of chemical starting points for antimalarial lead identification” (Nature, 2010).

Columns and labels:
Assay type in all cases: functional
[1] = test system: Plasmodium falciparum; assay: GSK_TCMDC: Inhibition of Plasmodium falciparum 3D7 in whole red blood cells, using parasite LDH activity as an index of growth. Test compounds present at 2uM
[2] = test system: Plasmodium falciparum; assay: GSK_TCMDC: Inhibition of Plasmodium falciparum Dd2 in whole red blood cells, using parasite LDH activity as an index of growth. Test compounds present at 2uM
[3] = test system: HepG2; assay: GSK_TCMDC: Percent inhibition of human HepG2 cell line. Test compounds present at 10uM.

| SMILES | Inhibition [1] | Inhibition [2] | Inhibition [3] |
| --- | --- | --- | --- |
| COc1ccc(C2(CNCC(O)c3cccc([N+](=O)[O-])c3)CCCCC2)cc1OC.Cl (stereo not given) | 95% | 85% | 0% |
| Cc1ccc(Nc2nccc(N(C)c3ccc4c(c3)nc(NC(=O)Cc3ccc(Cl)c(Cl)c3)n4C)n2)cc1S(N)(=O)=O.O=C(O)C(F)(F)F | 94% | 60% | 71% |
| CCn1ncc(Cl)c1CN(C)S(=O)(=O)c1ccc2ccccc2c1 | 100% | 91% | 16% |
| Cc1cc(-c2cccc(CNC3CCN(C)CC3)c2)ccc1S(=O)(=O)NCCc1ccccn1.O=C(O)C(F)(F)F | 97% | 72% | 22% |
| Cc1ccc2[nH]c3c(NCCN(C)C)ncnc3c2c1 | 99% | 5% | 9% |
| Oc1cc(Nc2ccnc3cc(-c4cccc(CN5CCCCC5)c4)ccc23)c(F)cc1Cl | 100% | 100% | 21% |
| CCOC(=O)CC[C@H](NC(=O)c1ccc(NS(=O)(=O)c2ccc(-c3cnc(N)[nH]c3=O)cc2)cc1)C(=O)OCC | 95% | 2% | 5% |
| COc1ccc(CN2CCC(CNC(C)c3cccc4ccccc34)CC2)cc1.O=C(O)C(F)(F)F (stereo not given) | 100% | 26% | 58% |
| Cc1ccccc1C1CCN(C2CCC(NC(=O)/C=C/c3cc(C(F)(F)F)ccc3F)CC2)CC1 (stereo not given) | 100% | 45% | 56% |
| C=CCc1cc(Cc2cnc(N)nc2N)cc(CCC)c1O | 90% | 2% | 54% |
| CCCCNC(=O)[C@H](Cc1ccccc1)NC(=O)c1ccc(O)c(-c2ccc(Cl)c(Cl)c2)c1 | 98% | 97% | 0% |
| COC(=O)c1cccc(NC(=O)NC2CCN(c3ccnc(Nc4cc(OC)c(OC)c(OC)c4)n3)C2)c1 (stereo not given) | 99% | 68% | 7% |
| Cc1ccc(NC(=O)c2cc(S(=O)(=O)NC(C)(C)C)ccc2C)nc1 | 86% | 80% | 0% |
| Cc1ccc(-c2nc(N3CCN(C(=O)c4ccco4)CC3)c3ccc(Cl)cc3n2)cc1 | 90% | 78% | 17% |
| CN1CCc2cc(I)c(O)cc2C1Cc1ccccc1Cl.Cl (stereo not given) | 98% | 96% | 0% |
| CNC(=O)c1cc(F)c(F)cc1Nc1nc(Nc2cccc(CS(C)(=O)=O)c2)ncc1Cl.O=CO | 91% | 90% | 52% |
| Cc1cc(N2CCN(CC3CCN(C)CC3)CC2)nc(Nc2ccc(Cl)cc2)n1 | 99% | 89% | 20% |
| COc1ccc2ncc(F)c(NC(=O)C3CCC(NCc4cc5cc(F)cc(F)c5[nH]4)CC3)c2n1.Cl (stereo not given) | 95% | 15% | 18% |
| CC(C)C(C(=O)n1ncc2c3c(N)nc(N)nc3ccc21)C(C)C | 98% | 8% | 67% |
| CCCCC(N)COc1cccc2c(-c3ccncc3)c(-c3cccc(NC(=O)Nc4ccccc4)c3)nn12 (stereo not given) | 100% | 82% | 13% |
| FC(F)(F)c1ccc2[nH]c(-c3ccc(-c4ccc(CNCC5CCCO5)cc4)s3)nc2c1.O=C(O)C(F)(F)F (stereo not given) | 100% | 98% | 47% |
| CCCc1cc(N2CCC(N3CCCC3)CC2)nc(Nc2ccc(Cl)cc2)n1 | 96% | 9% | 29% |
| Cc1nc2nc(N)nc(N)c2c(C)c1Cc1cccc(C#N)c1.Cl | 97% | 1% | 64% |
| COc1ccc(CNC2Cc3ccccc3C2)cc1-c1ccc(S(=O)(=O)NCCN2CCCC2)c(F)c1.O=C(O)C(F)(F)F | 100% | 69% | 44% |
| CCCCCC(C)N/C(=N/c1cccc(Cl)c1Cl)Nc1ccc(C#N)cc1O (stereo not given) | 100% | 98% | 28% |
| COc1ccc(CC2(c3ccc(F)cc3)N=C(N)N(CCCc3ccccc3)C2=O)cc1.O=C(O)C(F)(F)F (stereo not given) | 99% | 97% | 38% |
| CN1CCN(c2nc(NCCNc3ccc([N+](=O)[O-])cc3)c3ccccc3n2)CC1 | 90% | 25% | 37% |
| COc1ccccc1C1CCN(C2CCC(NC(=O)/C=C/c3cc(C(F)(F)F)ccc3F)CC2)CC1 (stereo not given) | 97% | 32% | 39% |
| COc1ccc(Cl)cc1N1CCN(CCCNC(=O)c2ccc(-c3nc4cc5ccccc5cc4[nH]3)c(F)c2)CC1 | 99% | 62% | 12% |
| CC(=O)Nc1ccc(C#Cc2ccc(-c3c(C)[nH]c(C)c(Cl)c3=O)cc2)cc1 | 90% | 78% | 0% |
